PubChem BioAssay AID504806 (National Center for Advancing Translational Sciences (NCATS), 2011)
Calls of active or inactive are those of the source. Calls come from the whole dose curve; as a rule, active = well fitted activation curve with a large enough effect; inactive = flat fitted curve, though single readings scatter.

assay: Followup screen of LOPAC molecules that induce DNA re-replication in SW480 adenocarcinoma cells; conditions: Hoechst nuclear DNA content imaging, 48 h; series mostly up to 46.1 µM
Source text: NIH Molecular Libraries Probe Production Network [MLPCN] NIH Chemical Genomics Center [NCGC] MLPCN Grant: Fast Track K99 CA136555 Assay Provider: Melvin DePamphilis, NICHD, NIH Assay Overview Eukaryotic cells normally restrict genome duplication to once per cell division. When this process is aberrant, DNA re-replication occurs when cells reinitiate DNA replication before the first round of replication is complete. DNA re-replication induces the DNA damage response, arrests cell proliferation, and triggers apoptosis. The cell cycle components cyclin A, Cdt-1, Cdc6 and geminin are critical regulators of this process and their misregulation results in DNA re-replication in normal and cancer cells. To identify compounds that induce re-replication in normal cells, an image-based assay was used to measure DNA content of nuclei, as detected by the fluorescent DNA binding dye, Hoechst. Cell nuclei were imaged by a fluorescence scanning plate imager and compounds that induce DNA re-replication were identified by the increase of nuclei with elevated fluorescence intensity.
Assay Protocol Summary For screening, 250 cells in 5 uL/well were dispensed into black clear 1536-well plates (Aurora) using a solenoid-based dispenser. Following transfer of 23 nL compound or DMSO vehicle by a pin tool, the plates were incubated 48 hr at 37 C and 5% CO2. After addition of 1 uL/well Hoescht stain, the plates were incubated 40 min at 37 C, 5% CO2 and total intensity of fluorescent objects (nuclei) were enumerated by an Acumen Explorer Ex3 (TTP LabTech) fluorescence scanning plate imager (405 nm excitation, 500-530 nm emission). Keywords: NIH Roadmap, MLPCN, MLI, MLSMR, qHTS, NCGC, DNA replication, cancer

| Structure (SMILES) | Potency |
| --- | --- |
| CC(C)NP(=O)(NC(C)C)OP(=O)(NC(C)C)NC(C)C | inactive |
| COc1cc([C@@H]2c3cc4c(cc3[C@H](O)[C@@H]3COC(=O)[C@H]23)OCO4)cc(OC)c1OC | 0.0239 µM (active) |
| NCC#Cc1ccccc1 | 7.55 µM (active) |
